Consider seven compounds from PubChem BioAssay (EPA / NIEHS).

Values joined by “and” are separate entries in the source; they are usually repeats but may differ in a detail not shown here. Equal entries are not always repeated. Results filed as inconclusive are left out. The source holds several records for some structures; these can differ, active in one and inactive in another. Active and inactive are the calls of the source. How the source made its calls, unless noted: active means hit-call score of the fitted dose curve at least 0.9, where 1 is the maximum; inconclusive means response in the unintended direction; inactive means score below 0.9.

Read-out in test [1]: Thyroid Hormone Responsive (THRSP), THRSP (gene 7069)
The experiment in a line: LTEA_HepaRG_THRSP: Life Technologies and Expression Analysis (LTEA) Assay for Thyroid Hormone Responsive (THRSP) using HepaRG (AID 2283536; active means hit-call score of the fitted dose curve at least 0.9, where 1 is the maximum; inactive means score below 0.9). The conditions noted are these: mRNA level, 48 h; actives raise or lower the signal. In short, it runs like this: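 Differentiated HepaRG cells treated 48 h in serum-free induction medium with 8 half-log concentrations up to 100 uM (0.5% DMSO), duplicates. THRSP mRNA by TaqMan qRT-PCR normalised to ACTB, GAPDH, POLR2A; bidirectional fit versus DMSO.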

Read-out in test [2]: Cellular tumor antigen p53 (Homo sapiens) (UniProt P04637)
As to the kind of experiment: LTEA_HepaRG_TP53: Life Technologies and Expression Analysis (LTEA) Assay for Tumor Protein P53 (TP53) using HepaRG (AID 2283537; active means hit-call score of the fitted dose curve at least 0.9, where 1 is the maximum; inactive means score below 0.9). To be noted: mRNA level, 48 h; actives raise or lower the signal. In short, it runs like this: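 HepaRG, 48 h exposure, top 100 uM, half-log 8-point, 0.5% DMSO vehicle, duplicates. Read: TP53 mRNA by TaqMan qRT-PCR, normalised to ACTB/GAPDH/POLR2A; bidirectional fit vs DMSO.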

Read-out in test [3]: UDP glucuronosyltransferase (UGT1A1), UGT1A1 (gene 54658)
As to the kind of experiment: LTEA_HepaRG_UGT1A1: Life Technologies and Expression Analysis (LTEA) Assay for UDP glucuronosyltransferase (UGT1A1) using HepaRG (AID 2283538; active means hit-call score of the fitted dose curve at least 0.9, where 1 is the maximum; inactive means score below 0.9). The conditions noted are these: mRNA level, 48 h; actives raise or lower the signal. The method, boiled down:
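Human liver HepaRG cultures receive test chemical for 48 h, up to 100 uM in 0.5% DMSO, with phenobarbital induction controls. UGT1A1 mRNA is measured by qRT-PCR and normalized to ACTB, GAPDH and POLR2A.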

Read-out in test [4]: UDP glucuronosyltransferase (UGT1A6), UGT1A6 (gene 54578)
The experiment in a line: LTEA_HepaRG_UGT1A6: Life Technologies and Expression Analysis (LTEA) Assay for UDP glucuronosyltransferase (UGT1A6) using HepaRG (AID 2283539; active means hit-call score of the fitted dose curve at least 0.9, where 1 is the maximum; inactive means score below 0.9). The conditions noted are these: mRNA level, 48 h; actives raise or lower the signal. The method, boiled down: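 Expression was quantified by TaqMan qRT-PCR on Fluidigm arrays with ACTB/GAPDH/POLR2A normalization and bidirectional fitting against 0.5% DMSO. HepaRG cells (~100,000/well) were treated in duplicate for 48 h at eight half-log concentrations up to 100 uM in serum-free induction medium.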

Read-out in test [5]: X-box binding protein 1 (XBP1), XBP1 (gene 7494)
As to the kind of experiment: LTEA_HepaRG_XBP1: Life Technologies and Expression Analysis (LTEA) Assay for X-box binding protein 1 (XBP1) using HepaRG (AID 2283540; active means hit-call score of the fitted dose curve at least 0.9, where 1 is the maximum; inactive means score below 0.9). To be noted: mRNA level, 48 h; actives raise or lower the signal. The method, boiled down: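 XBP1 transcript by qRT-PCR (housekeeping-normalized: ACTB, GAPDH, POLR2A) after 48 h chemical treatment of HepaRG cells, 8-point half-log series topping at 100 uM, vehicle 0.5% DMSO. Gain and loss of signal fitted relative to DMSO.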

The nature of test [6]: LTEA_HepaRG_LDH_cytotoxicity: Cytotoxicity Assessment in the Life Technologies and Expression Analysis (LTEA) Assay (AID 2283563).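 On AC50: LDH activity released into spent culture medium as a marker of cell death.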 The method, boiled down:
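LDH release into culture medium read after 48 h chemical treatment of HepaRG cells. Duplicate wells, eight-point half-log series topping at 100 uM, 0.5% DMSO vehicle and baseline.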

Test [7] is described as follows: ATG_XTT_Cytotoxicity: Cytotoxicity Assessment in the Attagene TRANS-FACTORIAL HepG2 Assay (AID 2283584).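 On AC50: cells exposed to compound for 24 h before reading; active means loss of viability signal versus DMSO baseline.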 The method, boiled down:
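Viability endpoint from XTT after 24 h chemical exposure of reporter-transfected human HepG2 liver cells; signal loss fitted relative to DMSO negative control.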

A short description of test [8]: TOX21_p53_BLA_p3_viability: Viability Assessment in the Tox21 HCT-116 p53 Agonism Beta-lactamase Assay, Phase 3 (AID 2283593).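 Further: cells exposed to compound for 16 h before reading.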 The method, boiled down: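 HCT116 cells, 4000/well, dosed 5 h after plating by pin transfer (217-fold dilution from DMSO stock) and incubated 16 h at 37C, 5% CO2. Viability read as ATP luminescence with CellTiter-Glo after 30 min at room temperature.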

Test [9] addresses Cellular tumor antigen p53 (Homo sapiens) (UniProt P04637). As to the kind of experiment: TOX21_p53_BLA_p3_ratio: Tox21 HCT-116 p53 Agonism Beta-lactamase Assay, Ratio, Phase 3 (AID 2283596). In short, it runs like this:
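HCT116 p53-bla cells (4000/well) given compound in DMSO (217-fold dilution) after 5 h, incubated 16 h at 37C. CCF4-AM substrate 2 h at room temperature; 460/530 nm emission ratio, gain fitted against DMSO.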

Test [10] is described as follows: TOX21_p53_BLA_p4_viability: Viability Assessment in the Tox21 HCT-116 p53 Agonism Beta-lactamase Assay, Phase 4 (AID 2283597).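 Further: hits lower the luminescence signal meaning cytotoxicity.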 The method, boiled down: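 Following a 16 h exposure at 37C, the treated HCT116 wells were first read for the FRET ratio. They were then lysed with CellTiter-Glo, and ATP luminescence was recorded after 30 min at room temperature.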
Test [11] addresses Cellular tumor antigen p53 (Homo sapiens) (UniProt P04637). As to the kind of experiment: TOX21_p53_BLA_p5_ratio: Tox21 HCT-116 p53 Agonism Beta-lactamase Assay, Ratio, Phase 5 (AID 2283599). The method, boiled down:
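HCT-116 p53-bla cells (4000/well) plated 5 h, dosed with compound (217-fold DMSO dilution) for 16 h at 37 C; CCF4-AM substrate 2 h at room temperature. Activity is the 460/530 nm emission ratio (405 nm excitation), fitted in gain-of-signal direction versus DMSO.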

A short description of test [12]: TOX21_p53_BLA_p5_viability: Viability Assessment in the Tox21 HCT-116 p53 Agonism Beta-lactamase Assay, Phase 5 (AID 2283600). The method, boiled down: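 After the 460/530 nm beta-lactamase measurement, the wells received an ATP-detection luciferase reagent; signal was read 30 min later at RT. Compound treatment lasted 16 h on cells pre-incubated 5 h post-seeding.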

The target in test [13] is Cellular tumor antigen p53 (Homo sapiens) (UniProt P04637). The experiment in a line: TOX21_p53_BLA_p4_ratio: Tox21 HCT-116 p53 Agonism Beta-lactamase Assay, Ratio, Phase 4 (AID 2283601). In short, it runs like this: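 HCT-116 p53 beta-lactamase reporter cells (4000/well) preincubated 5 h, then compound (217-fold dilution of DMSO stock) for 16 h at 37C. CCF4-AM substrate added 2 h at room temperature; 460/530 nm emission ratio fitted upward versus DMSO.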

Test [14] in a line: Tanguay_ZF_120hpf_MORT_legacy: (Legacy) Oregon State University Tanguay Lab 120 Hour Post-fertilization zebrafish Assay for Mortality (AID 2283633). In short, it runs like this:
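Static waterborne exposure from 6 to 120 hpf at 28C of single dechorionated wild-type (5D) embryos per well, 0.64% DMSO final. Death recorded present/absent by brightfield at 24 and 120 hpf.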

Test [15] in a line: Tanguay_ZF_120hpf_YSE_legacy: (Legacy) Oregon State University Tanguay Lab 120 Hour Post-fertilization zebrafish Assay for Yolk Sac Edema (AID 2283634). The method, boiled down: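 Presence or absence of yolk sac edema was recorded at 120 hpf in surviving larvae. These were wild-type Tropical 5D embryos, chorion removed at 4 hpf, held in static exposure at 28C from 6 hpf with 0.64% DMSO vehicle.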

Test [16] is described as follows: Tanguay_ZF_120hpf_AXIS_legacy: (Legacy) Oregon State University Tanguay Lab 120 Hour Post-fertilization zebrafish Assay for Body Axis Malformation (AID 2283635). In short, it runs like this:
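Binary scoring of axis defects at 120 hpf under brightfield, fitted positive versus DMSO. Tropical 5D embryos, chorion removed by pronase at 4 hpf, were singly exposed in sealed, dark plates at 28C from 6 hpf; DMSO 0.64% final.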

Test [17] in a line: Tanguay_ZF_120hpf_EYE_legacy: (Legacy) Oregon State University Tanguay Lab 120 Hour Post-fertilization zebrafish Assay for Eye Malformation (AID 2283636).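 Further: binary presence or absence of eye malformation scored by brightfield in 120 hpf larvae.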 In short, it runs like this:
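Dechorionated Tropical 5D zebrafish embryos, one per well from 6 hpf, static exposure to 120 hpf at 28C, 0.64% DMSO. Eye malformation scored present/absent by brightfield; dead embryos not scored.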

A short description of test [18]: Tanguay_ZF_120hpf_SNOU_legacy: (Legacy) Oregon State University Tanguay Lab 120 Hour Post-fertilization zebrafish Assay for Snout Malformation (AID 2283637). The method, boiled down: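 Dechorionated tropical 5D wild-type zebrafish embryos exposed statically from 6 to 120 hpf at 28C, one per well, in 0.64% DMSO. Snout malformation scored as present/absent by brightfield at 120 hpf; dead embryos not scored.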

Test [19] in a line: TOX21_p53_BLA_p2_viability: Viability Assessment in the Tox21 HCT-116 p53 Agonism Beta-lactamase Assay, Phase 2 (AID 2283591).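 Further: compound exposure lasted 16 h at 37 °C; actives lower the ATP signal meaning cytotoxicity.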 The method, boiled down: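 HCT116 p53-bla cells, 4000/well, dosed after 5 h plating (217-fold dilution of DMSO stocks) and incubated 16 h at 37C. Viability taken as cellular ATP by CellTiter-Glo luminescence after 30 min RT; signal loss marks cytotoxicity.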

Test [20] deals with Cellular tumor antigen p53 (Homo sapiens) (UniProt P04637). As to the kind of experiment: TOX21_p53_BLA_p2_ratio: Tox21 HCT-116 p53 Agonism Beta-lactamase Assay, Ratio, Phase 2 (AID 2283592). The method, boiled down:
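Gain-of-signal p53 agonism was scored from the beta-lactamase FRET ratio (460/530 nm, 405 nm excitation) in HCT116 cells treated 16 h at 37C, 5% CO2, with DMSO serving as negative control and baseline.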

Chain of Cellular tumor antigen p53 (Homo sapiens) (P04637 whole entry, looked up): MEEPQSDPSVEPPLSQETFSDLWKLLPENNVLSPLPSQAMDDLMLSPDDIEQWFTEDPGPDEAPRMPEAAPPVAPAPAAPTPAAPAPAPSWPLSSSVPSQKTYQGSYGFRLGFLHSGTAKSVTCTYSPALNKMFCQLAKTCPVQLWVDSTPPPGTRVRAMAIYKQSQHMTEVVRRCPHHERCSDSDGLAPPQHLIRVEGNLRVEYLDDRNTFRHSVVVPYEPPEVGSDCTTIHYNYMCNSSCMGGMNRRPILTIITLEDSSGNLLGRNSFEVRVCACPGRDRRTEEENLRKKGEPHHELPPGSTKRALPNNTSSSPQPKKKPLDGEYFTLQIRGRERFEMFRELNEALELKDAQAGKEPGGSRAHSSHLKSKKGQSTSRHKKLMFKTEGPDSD

Regarding `CCCCCCCCCCCCCO`, the compound was classed as inactive in test [1], in test [2], in test [3], in test [4], in [5] and in [6]. The outcome in test [7], in [8], in test [9], in test [10], in [11] and in [12] was inactive. The outcome in test [13], in test [14], in [15], in test [16], in test [17] and in test [18] was inactive.

As to `CC(=O)OC/C=C(\C)CCC=C(C)C`, the outcome in test [1], in test [2], in [3], in test [4], in [5] and in test [6] was inactive. Moreover, the compound was called inactive in test [7], in test [19], in test [20], in test [9], in test [10] and in test [11]. In addition, the call in test [12], in [13], in test [14], in test [15], in test [16] and in test [17] was inactive. In addition, the outcome in test [18] was inactive.

Turning to `Cc1cccc([N+](=O)[O-])c1C`, the compound was called inactive in [1], in test [2], in test [3], in test [4], in test [5] and in test [6]. Besides, the call in [19], in [20], in test [8], in test [9], in test [10] and in test [11] was inactive. Further, the call in test [12], in test [14], in [15], in test [16], in [17] and in test [18] was inactive.

In the case of `CC=Cc1ccc(O)c(OC)c1`, the outcome in test [1], in [2], in [3], in test [4], in test [5] and in test [6] was inactive. The result in [7], in [19], in test [20], in [9], in test [10] and in test [11] was inactive. The result in test [12], in test [13], in test [14], in test [15], in test [16] and in test [17] was inactive.

Turning to `Cc1cccc(C)c1O`, the compound was called inactive in test [1], in test [2], in test [3], in test [4], in test [5] and in test [6]. In addition, the result in [7], in test [19], in test [8], in test [9], in test [10] and in test [11] was inactive. Further, the result in test [12], in [13], in test [14], in [15], in test [16] and in test [17] was inactive. The call in [18] was inactive.

Turning to `FC(F)(F)C(F)(F)C(F)(F)C(F)(F)C(F)(F)C(F)(F)CCI`, the compound was classed as inactive in test [1], in [2], in test [3], in [4], in test [5] and in test [6]. The compound was classed as inactive in test [7], in test [20], in [8], in test [9], in [11] and in test [14]. For the same compound, the call in [15], in test [16], in test [17] and in [18] was inactive.

For orientation: AC50 means the midpoint of the concentration-response curve, whichever way the signal moves. Regarding `CCCCC(CC)COC(=O)CC(C(=O)OCC(CC)CCCC)S(=O)(=O)O` (centres undefined), the compound was called inactive in test [1], in [5], in [8], in [9], in [14] and in test [15]. Moreover, the result in test [16], in test [17] and in [18] was inactive. In addition, the AC50 in test [2] was 50 µM (active); in test [3] it was 13.3 µM (active); in test [4], 79.9 µM (active); in [6] it was 75.3 µM (active); in [7] it was 43.8 µM (active); in [19] it was 59.8 µM (active) [middle of 4 runs]. For the same compound, the AC50 is 71.8 µM (active) and 65 µM (active) and 42 µM (active) in test [8]; 85.9 µM (active) and 83.5 µM (active) in [9]; 50.1 µM (active) [middle of 4 runs] in test [10]; 79.2 µM (active) [middle of 4 runs] in [11]; 62.1 µM (active) [middle of 4 runs] in test [12]; 79.2 µM (active) [middle of 4 runs] in [13].
